# Screening results deposited in PubChem BioAssay by several laboratories.
# Compounds with a hit are over-represented: about 1.2% of the library has one in this group of screens.
# Platelet DG rel: modulates dense granule release in human platelets; inhibition, %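 (compounds screened at 7.5 µM in platelet-rich plasma)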; human platelet-rich plasma, SFLLRN dense granule ATP release, luminescence; actives 0.22% (n = 300,000);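 active means mean replicate score, as percent of positive control, at or above 50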
# Yeast superoxide: caloric restriction mimetics inhibiting age-related superoxide in yeast. S. cerevisiae aged cells, superoxide DHE fluorescence; active compounds read low. superoxide response (% of plate mean), % at 10 µM. actives 0.18% (n = 330,000);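 active means superoxide response under a set limit, about three screen SD below normal, cut at about 65% in these data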;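 further: yeast aged for seven days with compound at 30 °C before DHE staining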
# SKN-1 block: C. elegans SKN-1 inhibition; C. elegans VP596 Pgst-4::GFP/RFP ratio, acrylamide-induced, 24 h; inhibition, % at 21.8 µM; actives 0.49% (n = 360,000);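 active means interference check ratio from 0.5 to 1.5 plus GFP to RFP signal ratio inhibition reaching or exceeding a fixed threshold, cut at about 30% in these data, passing the limit was not always enough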
# ABCB6 inh MLPCN: inhibitors of human ABC transporter ABCB6 | fluorescence ratio to DMSO, % at 10 µM | Q9NP58 | K562-ABCB6 porphyrin accumulation, flow cytometry, 1 h; active compounds read low | actives 0.19% (n = 360,000);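 active means fluorescence ratio to DMSO below 75%, the collection mean minus 3 SD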;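 further: signal is porphyrin accumulated inside mitochondria; lower ratio means ABCB6 inhibition with less porphyrin fluorescence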
# Target sequence (Q9NP58 whole entry, looked up): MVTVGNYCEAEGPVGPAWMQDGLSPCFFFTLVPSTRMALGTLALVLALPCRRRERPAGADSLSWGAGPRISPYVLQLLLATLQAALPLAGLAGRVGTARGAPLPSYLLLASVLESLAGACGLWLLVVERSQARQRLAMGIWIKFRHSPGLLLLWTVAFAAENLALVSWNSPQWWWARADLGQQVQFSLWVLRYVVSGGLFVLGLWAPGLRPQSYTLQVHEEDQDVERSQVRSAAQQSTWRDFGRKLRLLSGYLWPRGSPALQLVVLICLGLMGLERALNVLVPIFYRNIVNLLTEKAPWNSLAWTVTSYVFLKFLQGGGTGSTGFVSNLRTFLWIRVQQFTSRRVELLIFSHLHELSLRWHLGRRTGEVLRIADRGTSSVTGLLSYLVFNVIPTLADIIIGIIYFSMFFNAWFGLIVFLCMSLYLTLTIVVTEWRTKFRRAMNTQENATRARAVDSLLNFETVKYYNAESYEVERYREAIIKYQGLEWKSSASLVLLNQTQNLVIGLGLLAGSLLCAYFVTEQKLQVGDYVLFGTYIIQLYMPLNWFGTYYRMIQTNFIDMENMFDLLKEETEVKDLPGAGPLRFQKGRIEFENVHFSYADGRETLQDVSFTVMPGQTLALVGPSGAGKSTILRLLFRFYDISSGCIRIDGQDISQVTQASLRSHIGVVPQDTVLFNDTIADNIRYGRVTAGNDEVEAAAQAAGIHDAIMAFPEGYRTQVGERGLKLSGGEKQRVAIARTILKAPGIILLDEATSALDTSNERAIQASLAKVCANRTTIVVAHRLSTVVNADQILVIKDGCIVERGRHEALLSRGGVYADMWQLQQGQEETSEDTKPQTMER
# VLA-4 inh: inhibition in a human VLA-4 binding assay | AID 2557 | P13612 | inhibition, % (about 7 µM as worked out from the volumes in the protocol) | actives 0.2% (n = 330,000) | VLA-4 expressing cells, ligand binding flow cytometry; in the data active means inhibition above about 50%
# VLA-4 mod pick: confirmation of allosteric modulators of human VLA-4 integrin; shares compounds with VLA-4 inh; U937 cells, HUTS-21 LIBS mAb binding, flow cytometry; LDV ligand present at threefold Kd; inhibition, % at 6.7 µM; actives 2% (n = 1,300); in the data active means inhibition above about 40%
# Hits are given with their value; – = inactive; · = no result shown.
SMILES,Platelet DG rel,Yeast superoxide,SKN-1 block,ABCB6 inh MLPCN,VLA-4 inh,VLA-4 mod pick
CC1(C(=O)Nc2ccc3c(c2)OCCO3)CN(S(C)(=O)=O)CC(=O)N1CCc1c[nH]c2ccccc12 (stereo unspecified),·,·,–,·,·,·
O=C(c1cc(-c2ccc(Cl)cc2)n(-c2ccc(Cl)cc2)n1)N1CCOCC1,–,–,–,–,92,–
COc1ccc2[nH]c3c(c2c1)CCNC3=O,–,–,–,–,–,·
CC(C)(C)N(NC(=O)Nc1ccccc1)C(=O)c1ccccc1Cl,–,–,–,–,93.7,–
N#C/C(=N\Nc1ccccc1)C(N)=S,–,–,–,–,–,·
O=c1c2c([nH]n1-c1ccccc1)C[C@@H](C1CCCCC1)O[C@H]2c1ccc(F)cc1,·,·,–,–,·,·
O=C(NCCc1ccc(Cl)cc1)c1ccc2nc(N3CCOCC3)sc2c1,–,–,–,–,–,–
Cc1ccc(NC(=O)C2C3CC4OC(=O)C2C4C3)cc1Cl (stereo unspecified),·,–,–,–,55.7,–
O=C1[C@H]2[C@@H]3CCN1CCC[C@@H]2C=C[C@@H]3c1ccc(Br)cc1,·,·,–,–,·,·
CCCNC(=O)Nc1cc(OCC)c(N2CCOCC2)cc1OCC,–,–,–,–,–,·
Cc1ccc(CN2CCN(Cc3cccc(OCCO)c3)CC2CCO)o1 (stereo unspecified),–,–,–,–,–,–
O=C(NC1CCCC1)c1cccc(NC(=O)c2ccco2)c1,–,–,–,–,50,–
Cc1cccc(C(=O)OCC(=O)N2CCCCCC2)c1C,·,–,–,–,–,–
CC(=O)Nc1ccc(NC(=O)CSc2ccc(-c3cccnc3)nn2)cc1,–,–,–,–,–,·
CCCS(=O)(=O)NC(=O)C1(C)CCCN(C(=O)c2cccc(C(F)(F)F)c2)C1 (stereo unspecified),·,·,–,–,·,·
O=C(NCCCN1CCC(Cc2ccccc2)CC1)c1ccc2nc(N3CCOCC3)sc2c1,–,–,–,–,–,·
COc1ccc(-c2cc(-c3cc(C)ccc3O)[nH]n2)cc1,–,–,–,–,–,·
COc1ccc(-c2nc3scc(-c4ccc(OC)c(OC)c4)c3c(=O)o2)cc1,–,–,–,–,84,–
COc1cccc(N(C(=O)CS(=O)CC(=O)Nc2ccc(F)cc2)C(C(=O)NC2CCCCC2)c2cccs2)c1 (stereo unspecified),–,–,–,–,–,–
CNC(=S)N1CCN(CCNC2=CC(=O)CC(C)(C)C2)CC1,–,–,–,–,–,·
COCCNC(=O)C1(C)CCCN(CCOc2ccc(Cl)cc2)C1 (stereo unspecified),·,·,–,–,·,·
CC(C)(C)NCC(O)CON=C1c2ccccc2-c2ccccc21 (stereo unspecified),–,–,–,–,55,–
COC(=O)c1ccc(NC(=O)c2sc3nc(-c4ccccc4)cn3c2C)cc1,–,–,–,–,51.9,–
COc1ccc(S(=O)(=O)Cc2ccc(C(=O)N3CCC(C(N)=O)CC3)o2)cc1,–,–,–,–,–,·
Cc1cc2nc(-c3ccc(C#N)cc3)c(Cc3cccc(F)c3)n2c(C)c1Br,·,·,–,–,·,·
SMILES,Platelet DG rel,Yeast superoxide,SKN-1 block,ABCB6 inh MLPCN,VLA-4 inh,VLA-4 mod pick
CN(C)S(=O)(=O)n1cc(/C=C(\NC(=O)c2ccccc2F)C(=O)N2CCCCC2)c2ccccc21,·,·,–,–,·,·
Cn1c(-c2ccc(Br)o2)nc2ccccc21,–,–,–,–,–,·
CCN(C(=O)CSc1nc(-c2ccccc2)c(-c2ccccc2)[nH]1)C1CCS(=O)(=O)C1 (stereo unspecified),–,–,–,–,94.9,–
CN(Cc1ccc(-n2cccn2)cc1)Cc1cn(C)nc1-c1ccccc1F,–,–,–,–,–,·
CCOc1ccc(CNC(=O)c2ccc3nc(N4CCOCC4)sc3c2)cc1,–,–,–,–,–,–
CC(=O)C[C@H]1SC[C@@H](C(C)C)N1S(=O)(=O)c1ccc(C)cc1,·,·,–,·,·,·
COc1cccc(-c2nnc(SCC(=O)N3CCCC3=O)n2-c2ccccc2)c1,–,–,–,–,–,·
COC(=O)c1cc(CNC(=O)C(C)NS(=O)(=O)c2ccc(C)c(C)c2)ccc1OC (stereo unspecified),–,–,–,–,–,–
CCN(CC)c1nc2ccccc2n2cnnc12,–,–,–,–,–,·
CCOc1ccccc1NC(=O)NCc1ccccc1,–,–,–,–,50.3,–
COc1ccccc1N1CCN(c2ccc([N+](=O)[O-])cn2)CC1,–,–,–,–,–,·
CCOc1ccc(CCN2C(=S)N([C@@H](Cc3ccc(O)cc3)CN3CCC[C@@H]3CN3C(=S)NC[C@@H]3CC(C)C)C[C@@H]2Cc2ccc(O)cc2)cc1,·,·,–,–,·,·
CCOc1cc(/C=N/Nc2nc(Nc3ccccc3)nc(N3CCCCC3)n2)ccc1OCC(=O)O,–,–,–,–,–,·
COCCNC(=O)c1ccc(-c2cn[nH]c2)c2ccoc12,·,·,–,–,·,·
OC(c1cccnc1)c1nc(/C=C/c2ccc(C(F)(F)F)cc2)cs1 (stereo unspecified),·,·,–,–,·,·
O=C(O)CCN1C(=O)c2ccccc2Sc2ncccc21,–,–,–,–,–,–
O=C(Nc1ccc2oc(-c3ccccc3)nc2c1)c1ccc2c(c1)OCCO2,–,–,–,–,60,–
COc1cccc(-c2sc3ccc(OC)cc3c2-c2ccc(OCCN(C)C)cc2)c1,·,–,–,–,51.5,–
Cc1c(O)ccc(NS(=O)(=O)c2ccccc2)c1C,–,–,–,–,–,–
COCCn1c(SCC(=O)Nc2ccc(F)cc2)nc2c([nH]c3ccccc32)c1=O,–,–,–,–,–,·
Cc1ccc(S(=O)(=O)N2CC3C(=O)C[C@@H](c4ccccc4)N(S(=O)(=O)c4cccc(Cl)c4)C3CC2c2ccccc2)cc1 (stereo partly specified),·,·,–,·,·,·
CCOc1ccc(NC(=O)CN2CCN(CC(=O)Nc3ccccc3OC)CC2)cc1,–,–,–,–,–,·
COC(=O)c1c(NC(=O)c2ccco2)sc2c1CCC2,–,–,40,–,92,–
O=C1C(=C(c2ccccc2)N2CCOCC2)Cc2ccccc21,·,·,–,–,·,·
COc1ccc(/C=C/CN2CCC(C(=O)NC(c3ccc(F)cc3)c3ccc4ccccc4n3)CC2)cc1 (stereo unspecified),·,·,–,–,·,·
O=C(CC1SCCNC1=O)Nc1ccc(F)c(Cl)c1 (stereo unspecified),–,–,–,–,–,·
CCCc1cc(C(=O)N2CCCC(C(=O)c3cc(C)c(OC)c(C)c3)C2)n(C)n1 (stereo unspecified),–,–,–,–,105.9,–
